High-throughput results as filed in PubChem BioAssay.
AmpC detergent: qHTS Inhibitors of AmpC Beta-Lactamase (assay with detergent); AmpC hydrolysis of nitrocefin, absorbance 480 nm, 0.01% Triton; Potency, µM (highest dose often 114 µM), for inactives: at the highest dose activity change, negative = inhibition, usual class: inhibitors; hit rate 0.041% among 370,000;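 further: 0% = no-compound wells and -100% = no-enzyme wells; nearly all actives have a fitted effect of over 25% in size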
Target sequence (P00811 whole entry, looked up): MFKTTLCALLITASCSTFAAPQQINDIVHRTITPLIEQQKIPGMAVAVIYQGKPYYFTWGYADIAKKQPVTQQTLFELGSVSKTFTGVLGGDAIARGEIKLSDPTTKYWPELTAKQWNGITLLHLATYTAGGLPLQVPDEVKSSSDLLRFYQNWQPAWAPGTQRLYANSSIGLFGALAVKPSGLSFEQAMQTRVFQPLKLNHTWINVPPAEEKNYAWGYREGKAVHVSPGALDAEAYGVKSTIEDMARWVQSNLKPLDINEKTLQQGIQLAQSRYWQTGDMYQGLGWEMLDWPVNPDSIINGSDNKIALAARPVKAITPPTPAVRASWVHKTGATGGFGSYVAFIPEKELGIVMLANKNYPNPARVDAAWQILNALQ
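20 mM phosphate pH 7.0 + 0.01% (detergent screen) or 0.0001% Triton X-100; 5.3 nM AmpC reagent; cpd preinc 15 min RT; nitrocefin (800 uM stock) to start; A480 q20 s × 4 min; Activity was normalised to no-enzyme and no-compound control wells.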
SARS PLP yeast: qHTS of Yeast-based Assay for SARS-CoV PLP. S. cerevisiae expressing SARS-CoV PLpro, growth rescue. Potency, µM (highest dose often 32.9 µM), inactives show at the highest dose activity, positive = growth rescue, actives largely listed as activators. hit rate 0.19% among 330,000. AID 485353, 2010; calls by dose curve; further: 0% is about no effect; nearly all actives have a fitted effect of over 55% in size
Pf growth 96h: Primary qHTS for delayed death inhibitors of the malarial parasite plastid, 96 hour incubation. P. falciparum luciferase reporter growth, 96 h. hit rate 6.9% among 320,000. Potency, µM (titrated, usually from 28.7 µM), without a hit: at the highest dose activity change, negative = inhibition, usual class: inhibitors. AID 504834, 2011; further: on the % scale 0 is the no-effect control and ±100 the full control effect
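P. falciparum expressing integrated firefly luciferase grown in erythrocytes (2% hematocrit, 0.05% parasitemia final) with compounds for 96 hours at 37 C, 5% CO2. Growth inhibition read as loss of luminescence after adding luciferase detection reagent.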
AmpC no deterg: qHTS Inhibitors of AmpC Beta-Lactamase (assay without detergent) | P00811 | AmpC nitrocefin hydrolysis, absorbance 480 nm, 0.0001% Triton | Potency, µM (series often up to 57.1 µM), for inactives: at the top dose activity change, negative = inhibition, most hits filed as inhibitors | hit rate 0.52% among 330,000;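 further: plate controls were no compound for no effect and no enzyme for full effect; nearly all actives have a fitted effect of over 20% in size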
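AmpC (5.3 nM in the dispensed reagent) in 20 mM phosphate pH 7.0 with 0.01% (detergent screen) or 0.0001% Triton X-100 was preincubated with compounds for 15 min at room temperature. Nitrocefin was then added from an 800 uM solution, and hydrolysis was followed at 480 nm.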
Pf growth 48h: Primary qHTS for delayed death inhibitors of the malarial parasite plastid, 48 hour incubation; P. falciparum luciferase growth in erythrocytes, 48 h; Potency, µM (series often up to 28.7 µM), for the others: top-dose activity change, negative = inhibition, most hits filed as inhibitors; hit rate 5.9% among 310,000; AID 504832, 2011; further: on the % scale 0 is the no-effect control and ±100 the full control effect
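Compounds are pin-transferred into medium, infected erythrocytes (2% hematocrit, 0.1% parasitemia final) are added, and plates sit one parasite generation at 37 C in 5% CO2. Detection reagent is then added and luminescence measured.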
Sm TGR inh: qHTS Assay for the Inhibitors of Schistosoma Mansoni Peroxiredoxins; Schistosoma mansoni thioredoxin glutathione reductase (TGR), Q962Y6; purified TGR, DTNB reduction, TNB absorbance 405 nm; Potency, µM (doses to about 114 µM), inactives show top-dose activity change, negative = inhibition, hits mostly inhibitors; hit rate 3% among 360,000; AID 485364, 2010; further: on the % scale 0 is the no-effect control and ±100 the full control effect; nearly all actives have a fitted effect of over 60% in size
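First, TGR (20 nM dispensed) and NADPH were mixed with compound. Second, a 15 min room-temperature incubation followed. Third, further NADPH and then DTNB were added to start the reaction. Finally, TNB absorbance was monitored kinetically.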
* = called active by the depositor; u = inconclusive; x = not tested or not shown; ! = not confirmed by another sample; [ ] = another dose, or the depositor's remark. Sampled rows, rich in hits. Any-hit rate of the full collection: about 12%. Unless noted, the call rests on the fitted dose curve; in most records, active means well fitted curve in the direction sought with a large enough effect; inconclusive means small, poorly fitted or top-dose-only effect, or another doubt; inactive means no such curve, though single readings can be large; an effect the other way counts as inactive or inconclusive. Potency means the concentration at half of the fitted maximal effect.

SMILES | AmpC detergent | SARS PLP yeast | Pf growth 96h | AmpC no deterg | Pf growth 48h | Sm TGR inh
C[C@H](NC(=O)OC(C)(C)C)C(=O)N/N=C/c1ccc2nccnc2c1 | u | -1% | 0% | -6% | 50% | 1%
CCOc1ccc(C(=O)Nc2ccc3nc(SCC(=O)N4CCOCC4)sc3c2)cc1 | -7% | x | x | x | x | 0%
CCOC(=O)c1ccccc1OC(=O)CS(=O)c1ccccc1[N+](=O)[O-] (stereo not given) | 2% | -1% | 10% | -3% | 17% | x
COc1ccc(CN(CCC(c2ccccc2)c2ccc(OC(C)C)cc2)C(=O)CCl)cc1OC (stereo not given) | u | -4% | 3.7µM* | 183% | u | u
Clc1ccc2c(c1)C=Nc1c(NCc3ccccc3)ncnc1O2 | 6% | 6% | 40% | -12% | u | 9%
O=C(NC1CCC(O)CC1)c1cc(-c2ccco2)nc2ccccc12 (stereo not given) | 0% | -3% | 46% | -22% | u | 11µM*
CC1(C)Cc2c(c(N3CCOCC3)nc3sc4c(NCc5ccco5)nnnc4c23)CS1 | -11% | -9% | 10% | -36% | u | 40µM*
CN(C(=O)COC(=O)CCC(=O)c1ccccc1)c1c(N)n(Cc2ccccc2)c(=O)[nH]c1=O | 11% | x | 32% | 48% | 16% | u
CCC(CC)COC(=O)C(C#N)c1nc2ccccc2nc1N1CCN(CC)CC1 (stereo not given) | -10% | 1% | 46% | 166% | 10µM* | -4%
CC1(c2ccccc2)NC(=O)N(CC(=O)NC(=O)NC2CCCC2)C1=O (stereo not given) | 10% | 1% | -44% | 28% | x | 14%[11.4 µM]
O=C(CNCc1cccs1)NC12CC3CC(CC(C3)C1)C2 | 0% | -9% | 5.9µM* | -18% | 10% | -11%
CCc1c(-c2ccccc2)nc2ccccc2c1C(=O)NCCc1ccccc1 | 2% | x | x | x | x | 5%
Cc1ccc(Cn2c(SCC(=O)N3CC(=O)Nc4ccccc43)nc3ccccc3c2=O)cc1 | -11% | 13% | 13µM* | -18% | u | -3%
CCc1ccc(NCCC(=O)c2ccc(Cl)cc2)cc1 | -7% | 2% | 57% | -9% | 2% | u
Cn1cccc1CNCCc1ccccc1 | -4% | -2% | 41% | -14% | 12% | -6%
CCOC(=O)c1cc(-c2nnc(SCC(=O)Nc3ccc(F)cc3)o2)c(C)nc1C | u | -9% | 12µM* | 14% | x | 11%[11.4 µM]
CC(C)NCC1CCc2cc(CO)c([N+](=O)[O-])cc2N1 (stereo not given) | u | 0% | 40% | -24% | 35% | -11%
O=C(/C=C/c1ccncc1)c1ccc(NC(=O)c2ccccc2F)cc1 | u | 0% | -30% | u | 7% | u
COc1ccc(CCNC(=O)c2cc3sccc3n2Cc2ccc(Cl)cc2)cc1OC | 12% | x | x | x | x | -3%
CCN(CC)c1ccc(NC(=O)CSc2nnc(C)c(=O)[nH]2)cc1 | 13% | x | x | x | x | -16%
CCCn1cc(SCC(=O)Nc2nnc(C)s2)c2ccccc21 | u | 1% | -8% | 1% | -15% | 0%
O=C(COc1ccccc1Cl)Nc1ccccc1C(=O)Nc1cccc(C(=O)O)c1 | 0% | -1% | 26% | -24% | 56% | 3%
CCOc1cccc(CN2CCN(c3cccc(C(F)(F)F)c3)CC2)c1O | -1% | 1% | x | 11% | 2.3µM* | -4%
Fc1ccc(-c2csc3ncnc(N4CCN(Cc5ccccc5)CC4)c23)cc1 | u | u | 9.3µM* | -27% | u | -20%
O=C1c2ccccc2C2(c3ccc(Cl)cc3)NCCN12 (stereo not given) | -20% | 2% | 13µM* | 17% | -14% | 32%
SMILES | AmpC detergent | SARS PLP yeast | Pf growth 96h | AmpC no deterg | Pf growth 48h | Sm TGR inh
Cc1ccc(C(=O)Nc2ccc(S(=O)(=O)N3CCCC3)cc2)s1 | -2% | 8% | 13µM* | -26% | u | 10%
COc1ccc(CNC(=S)Nc2ccc(-c3ccccc3)cc2)cc1 | -7% | -2% | u | 14µM* | u | -4%
CCn1c(CNC(=O)c2ccccc2F)nnc1SCC(=O)Nc1nncs1 | -1% | 5% | -1% | -11% | 0% | 1%
Cc1ccc(C(=O)N2CCN(C(=O)c3ccccc3)C2c2ccc(N(C)C)cc2)cc1 (stereo not given) | 7% | u | 47% | 46% | -14% | 3%
Cc1cc(Cl)cc(Cl)c1OCC(=O)NCc1ccco1 | -13% | -10% | u | 2% | 11% | 40µM*
CCn1nnc(NC(=O)c2ccc(-c3ccc(Cl)cc3)o2)n1 | -1% | -11% | -9% | -8% | 1% | 22µM*
CCCOC(=O)NC(CC)COC(=O)Nc1cccc(C)c1C (stereo not given) | -12% | -4% | 9.3µM* | 2% | 6% | -27%
COC(=O)C1=C(c2cccc(C#N)c2)C[C@@H]2CC[C@H]1N2C(=O)NCCO | -4% | 5% | 24% | -10% | 30% | -21%
c1ccc(N2CCN(c3nc(-c4ccccn4)nc4ccccc34)CC2)cc1 | -3% | -17% | 2.9µM* | 89% | 1.9µM* | 6%
O=[As](O)(O)c1ccc(N=Nc2ccc(O)cc2)cc1 | -13% | 2% | 2.9µM* | -6% | u | 50µM*
O=C(CN1CCC(NC(=O)c2ccccc2F)CC1)NCc1ccc(F)cc1 | 2% | 6% | x | -4% | 13µM* | -3%
O=C(c1cnn2c(C(F)(F)F)cc(-c3ccc4c(c3)OCO4)nc12)N1CCCCC1 | -15% | 2% | 8.3µM* | -10% | 0% | 1%
O=C(c1c(F)cccc1F)N(Cc1ccccn1)C1CCCC1 | 0% | 0% | -4%[5.75 µM] | 1% | -14% | -1%
O=[N+]([O-])c1ccc(O)c2ncccc12 | -2% | -17% | 9.5µM* | 69% | 13µM* | u
COc1ccc2[nH]cc(/C=C/c3cc[n+](C)cc3)c2c1 | -9% | 1% | 0.47µM* | -11% | 1µM* | 1%
CCN(CC)c1ccc(/C=C/C(=O)C2C(=O)C=C(C)OC2=O)cc1 (stereo not given) | -10% | 13% | 2% | -35% | 222% | 8.9µM*
O=C(c1ccccc1)N1CCN(Cc2ccc3c(c2)OCO3)CC1 | -5% | 0% | 13% | 7% | 30% | 13%
COc1ccc(Cn2nnnc2C(c2cc3cc(C)ccc3[nH]c2=O)N2CCOCC2)cc1 (stereo not given) | u | 5% | x | 46% | -33% | -27%
